# Compound activity: PubChem BioAssay, several laboratories
# Compounds with a hit are over-represented: about 1.6% of the library has one in this group of screens.
# S1P3 antagonist: S1P3 receptor antagonists, primary screen, cell-based; Sphingosine 1-phosphate receptor 3 (Homo sapiens), Q99500; CHO S1P3 NFAT-BLA reporter, FRET fluorescence, antagonist mode; inhibition, % at 4.98 µM; 170,000 compounds, 0.27% hits;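 active = inhibition above the plate cutoff, the mean inhibition of test wells on that plate plus 3 SD, cut at about 28% in these data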;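 also: cells challenged with S1P at its EC80 of 0.8 µM; blue over green emission ratio from cleaved BLA substrate after 4 h stimulation; 0% = S1P-stimulated wells and 100% = unstimulated DMSO-only wells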
# DTT redox prof: compounds producing H2O2 with reducing agent – biochemical, NIH compound library profiling, artefact control for MLSCN library redox annotation, primary screen; DTT-dependent redox cycling H2O2, phenol red/HRP absorbance; 100% = 100 µM peroxide control, 0% = buffer; activation, % at 10 µM; 200,000 compounds, 0.03% hits;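 active = activation of at least 50% relative to the plate's high and low controls in the primary single-dose screen; inactive = activation below 50%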;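 also: compound incubated with DTT at 0.8 mM final as the reducing agent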
# S1P4 agonist: S1P4 receptor agonists, primary screen, cell-based | Sphingosine 1-phosphate receptor 4 (Homo sapiens), O95977 | S1P4-expressing cell line, agonist reporter assay | activation, % at 4.98 µM | 220,000 compounds, 0.35% hits | AID 1509, 2009; in the data active = activation above about 11%;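 also: 0% = DMSO vehicle and 100% = reference agonist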
# Target sequence (O95977 whole entry, looked up): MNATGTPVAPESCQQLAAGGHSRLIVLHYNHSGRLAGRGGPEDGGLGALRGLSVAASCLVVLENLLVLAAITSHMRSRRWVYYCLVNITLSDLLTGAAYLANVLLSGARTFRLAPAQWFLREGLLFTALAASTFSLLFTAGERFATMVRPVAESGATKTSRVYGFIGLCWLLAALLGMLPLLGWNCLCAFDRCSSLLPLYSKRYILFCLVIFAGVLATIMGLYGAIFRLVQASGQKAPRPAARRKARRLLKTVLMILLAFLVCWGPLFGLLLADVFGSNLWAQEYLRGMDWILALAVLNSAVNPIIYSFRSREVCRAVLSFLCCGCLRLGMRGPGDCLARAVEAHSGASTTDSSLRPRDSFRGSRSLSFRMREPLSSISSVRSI
# S1P4 antag: S1P4 receptor antagonists, primary screen, cell-based; inhibition, % at 4.98 µM; S1P4-expressing cells, antagonist mode, reporter read-out; Sphingosine 1-phosphate receptor 4 (Homo sapiens), O95977; 220,000 compounds, 0.26% hits; in the data active = inhibition above about 29%;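 also: 0% = wells stimulated with agonist and 100% = vehicle wells without agonist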
# Arbovirus inh: antivirals against arbovirus infection, primary screen, cell-based, full library, 10K replicate subset; arbovirus infection cell-based antiviral screen; inhibition, % at 10 µM; 200,000 compounds, 0.37% hits; AID 1251, 2008; in the data active = inhibition above about 30%
# p97 inhibitor: inhibitors of human p97 ATPase, primary screen, biochemical; Transitional endoplasmic reticulum ATPase (Homo sapiens), P55072; recombinant p97 ATPase, Kinase-Glo ATP luminescence, 3 h; inhibition, % at 8 µM; 220,000 compounds, 0.42% hits; AID 1481, 2009; in the data active = inhibition above about 15%;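 also: 0% = DMSO vehicle and 100% = wells lacking enzyme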
# S1P4 agonist cf: S1P4 receptor agonists, retest, confirmation, cell-based, high throughput | shares compounds with S1P4 agonist | S1P4 agonist cell-based reporter assay | 740 compounds, 7% hits | AID 1523, 2009 | activation, % at 4.98 µM; in the data active = activation above about 12%;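 also: 0% = vehicle and 100% = full reference agonist response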
# S1P1 ag: S1P1 receptor agonists, human, counter-screen for S1P4 agonist project, cell-based | shares compounds with S1P4 agonist | S1P1 agonist cell-based assay, activation | activation, % at 4.98 µM | 740 compounds, 4% hits | AID 1563, 2009; in the data active = activation above about 21%;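 also: 0% = vehicle wells and 100% = reference agonist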
# S1P4 antag conf: S1P4 receptor antagonists, human, confirmation, cell-based; inhibition, % at 4.98 µM; S1P4-expressing cell line, antagonist mode, reporter read-out; 520 compounds, 71% hits; shares compounds with S1P4 antag; in the data active = inhibition above about 30%
# S1P1 antag: S1P1 receptor antagonists, human, counter-screen for S1P4 antagonist project, cell-based. shares compounds with S1P4 antag. cell-based S1P1 antagonist counterscreen, inhibition. inhibition, % at 4.98 µM. 520 compounds, 37% hits. AID 1564, 2009; in the data active = inhibition above about 40%;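 also: receptor stimulated with S1P near its EC80; 0% = agonist stimulated wells and 100% = vehicle only wells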
# Active calls of the source: *; / = no result shown.
SMILES,S1P3 antagonist,DTT redox prof,S1P4 agonist,S1P4 antag,Arbovirus inh,p97 inhibitor,S1P4 agonist cf,S1P1 ag,others
Cc1ccc(OCC(=O)N/N=C/c2ccc3c(c2)OCO3)cc1C,-2,-1,12*,13,-25,2,-2,1,
Cc1c(N/C(=N/S(=O)(=O)c2ccc(F)cc2)c2ccccc2)c(=O)n(-c2ccccc2)n1C,6,1,14*,-5,0,2,-3,-14,
CC1C2=C(CC(C)(C)CC2=O)NC2=C1C(=O)CC(C)(C)C2,-9,3,18*,-4,6,8,7,8,
CC(/C=N/NC(=O)c1cc(-c2ccc(C)o2)[nH]n1)=C\c1ccccc1,-9,0,17*,-10,-7,0,-2,1,
O=C(O)CCCCCn1c(O)c(C=C2N=c3ccccc3=N2)sc1=S,-2,0,0,-5,5,5,/,/,
CCOCCCn1c(=NC(C)=O)c(C#N)cc2c(=O)n3ccccc3nc21,-8,/,25*,-26,/,11,6,11,
Cc1ccccc1/C=N\NC(=O)c1ccc(Cn2cccn2)o1,13,0,47*,-16,0,1,-2,-3,
CCCNS(=O)(=O)c1cc(Cl)ccc1OC,-11,0,17*,1,-7,2,-1,-2,
O=C(Cn1ncc(Cl)c(Cl)c1=O)N1CCN(S(=O)(=O)c2ccc3ccccc3c2)CC1,0,0,-5,41*,-34,5,/,/,S1P4 antag conf=116*;S1P1 antag=69*
CC1(C)OC(c2ccccc2)=C/C(=C\C=N\NC(=O)c2ccncc2)O1,10,/,0,10,/,11,/,/,
CC1=CSC2=NC(=O)/C(=C\c3cccn3-c3ccccc3)C(=N)N12,-9,0,0,5,-3,-1,/,/,
COc1ccc(C(O)C(CN2CCOCC2)c2ccccc2)cc1F (stereo unspecified),0,2,2,2,7,-5,/,/,
CCOC(=O)c1c(NC(C)=O)sc2c(O)c(Br)cc(Br)c12,-9,0,62*,-10,20,10,-2,-6,
CCOC(=O)c1c(NC(=O)COC(=O)c2cc(OC)c(OC)cc2[N+](=O)[O-])sc(C)c1C,-8,0,17*,-8,-14,7,-1,2,
CC(C)C[C@@H]1NC(=O)[C@H](C(C)C)NC(=O)c2cc([N+](=O)[O-])cc(I)c2NCC[C@@H](C(N)=O)NC1=O,-12,0,0,9,1,-3,/,/,
CCOC(=O)c1c(NC(C)=O)sc2c(O)cccc12,-4,0,0,-7,0,8,/,/,
COc1ccc(C2NC(=O)C(C#N)=C(S)N2c2cccc(C)c2)cc1OC (stereo unspecified),4,0,15*,-12,-12,4,-2,3,
CCC(C)NCCC(=O)Nc1ccc(Cl)c(S(=O)(=O)Nc2ccc(Cl)cc2)c1 (stereo unspecified),-14,-1,19*,-2,-26,-6,-3,-7,
Cc1cc(C)c(C#N)c(Sc2ccc(N)cc2)n1,-15,0,1,-7,-12,4,/,/,
COc1cc(C=C2C(=O)c3ccccc3C2=O)ccc1O,-3,/,2,2,/,-25,/,/,
COc1ccc(/C=C2\CCc3ccccc3C2=O)cc1OC,/,-4,2,-10,12,-6,/,/,
